Results from PubChem BioAssay (NCI).
This is part of a sample that, as a whole, favours compounds with a hit. Of some 79,000 tested, about 15% had one in any assay. Cut-off read from the data, not from the text of the source: active = growth inhibition above about 70%; inactive = the rest.

Tests used:
[1] = NCI Yeast Anticancer Drug Screen. Data for the rad50 strain (AID 155);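 note: 0% = growth of vehicle-only cultures of the same strain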; conditions: S. cerevisiae rad50 strain growth inhibition; at 50.0 µM; active compounds read high
In short: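 Readout: growth inhibition relative to vehicle-treated cultures. Compound exposure was carried out in a genetically defined yeast strain deficient in DNA damage repair.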

[2] = NCI Yeast Anticancer Drug Screen. Data for the mec2-1 strain (AID 157); conditions: S. cerevisiae mec2-1 strain, at 50.0 µM, active compounds read high
In short: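 mec2-1 yeast strain, carrying an alteration in DNA damage repair or cell cycle control, was exposed to compounds; growth inhibition was measured relative to vehicle-treated controls.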

[3] = NCI Yeast Anticancer Drug Screen. Data for the sgs1 mgt1 strain (AID 161);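 note: 0% = growth of cultures given vehicle only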; conditions: S. cerevisiae sgs1 mgt1 strain, at 50.0 µM, active compounds read high
In short: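 Yeast cells carrying a defined DNA-repair defect were exposed to test compounds. Growth inhibition was measured relative to vehicle-treated controls.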

[4] = NCI Yeast Anticancer Drug Screen. Data for the cln2 rad14 strain (AID 165);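 note: 0% = growth equal to vehicle treated cultures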; conditions: S. cerevisiae cln2 rad14 strain, at 50.0 µM, active compounds read high
In short: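 Yeast carrying cln2 and rad14 alterations (cell cycle control and DNA damage repair) were exposed to compounds. Growth inhibition was measured against vehicle-treated controls.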

[5] = NCI Yeast Anticancer Drug Screen. Data for the bub3 strain (AID 167); conditions: S. cerevisiae bub3 mutant strain, at 50.0 µM, active compounds read high
In short: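 Readout: yeast growth inhibition, expressed relative to vehicle-only wells. The test organism is a mutant strain from a panel with lesions in DNA repair or checkpoint genes.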

[6] = NCI Yeast Anticancer Drug Screen. Data for the mlh1 rad18 strain (AID 175); conditions: S. cerevisiae mlh1 rad18 strain growth inhibition; at 50.0 µM; active compounds read high
In short: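 Growth inhibition of the yeast strain was measured after compound exposure and expressed relative to vehicle-treated controls. The strain carries defined defects in DNA damage repair.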

Measured: growth inhibition

CCC(CCC(C)C)(SCC(N)=O)C(=O)O (stereo unspecified)
inactive: [1] -4.75% | [2] -5.15% | [3] -26% | [4] -39.3% | [5] 0.2% | [6] -38%

CCC(C)NC(=O)C(C)C (stereo unspecified)
inactive: [1] 2.7% | [2] -3.6% | [3] -2.9% | [4] -32.8% | [5] -3.3% | [6] 16.4%

C[N+]1(C)CCC(c2ccccc2)(c2ccccc2)C(O)C1 (stereo unspecified)
inactive: [1] -8.85% | [2] 40.7% | [3] 0% | [4] -0.2% | [5] -8.5% | [6] 1.5%

COc1ccc2ccccc2c1C1NC(=O)c2ccccc2N1 (stereo unspecified)
inactive: [1] 13.1% | [2] -17.8% | [3] 5.75% | [4] 8.9% | [5] 12.5% | [6] 0.1%

O=C1C=C(Nc2cc(Cl)ccc2Cl)c2ccccc2C1=O
inactive: [1] 9.75% | [2] 4.25% | [3] -8.8% | [4] 6.8% | [5] 15.2% | [6] 32.5%

O=C1NC(N2CCCC(CO)C2)=N/C1=C\c1ccccc1 (stereo unspecified)
inactive: [1] -15.6% | [2] -2.85% | [3] 10% | [4] 7.6% | [5] 7.15% | [6] -33.7%

CC1OC(CO)C2OC(C)OCC2O1 (stereo unspecified)
inactive: [1] -14.2% | [2] -13.9% | [3] -12.8% | [4] -18.1% | [5] 5.75% | [6] 3.95%

CC(C)CC(CC(C)C)OB(OC(CC(C)C)CC(C)C)OC(CC(C)C)CC(C)C
inactive: [1] -27.8% | [2] -15.3% | [3] -14.6% | [4] 10.9% | [5] -0.3% | [6] -7.8%

CCOC(=O)c1sc2c(c1OC(=O)c1ccccc1)c(=O)n(-c1ccccc1)c(=S)n2-c1ccccc1
inactive: [1] 21% | [2] 15.9% | [3] 30.1% | [4] 24.9% | [5] 29.2% | [6] 33.7%

CCCCCCCCCCP(=O)(O)CCCCCCCCCC
inactive: [1] 8.3% | [2] -3.8% | [3] 9.9% | [4] -144% | [5] 21.7% | [6] -16.3%

COC(=O)c1cc(Cl)c(C(=O)OC)cc1Cl
inactive: [1] 4.1% | [2] 3% | [3] 3.85% | [4] 0.6% | [5] 7.4% | [6] 8.6%

CC(=O)NNc1nc(C)c(C(=O)/C=C/c2ccc(/C=C/C(=O)c3sc(NNC(C)=O)nc3C)cc2)s1
inactive: [1] -29.6% | [2] -3.4% | [3] -37.6% | [4] 6.25% | [5] -13.2% | [6] -35.1%

C=CC(=N)N
inactive: [1] 12.3% | [2] 2.4% | [3] -5% | [4] 8.45% | [5] 6.6% | [6] 7.6%

S=C(SC1C=CCC1)N1CCOCC1 (stereo unspecified)
inactive: [1] 15.7% | [2] -2.8% | [3] 13.5% | [4] -41.8% | [5] 10.1% | [6] -13.6%

CCOC(=O)c1ccc(NC(=O)CCCCl)cc1
inactive: [1] 6.15% | [2] -14.2% | [3] -8.75% | [4] 8.55% | [5] 12.7% | [6] -24.3%

O=C(Nc1ccn(CCOC(=O)c2ccccc2)c(=O)n1)c1ccccc1
inactive: [1] -9.4% | [2] -21.3% | [3] 22.8% | [4] 14.6% | [5] 23.7% | [6] 47.6%

CCCCC(N)=O
inactive: [1] -21.9% | [2] -9.05% | [3] 9.8% | [4] 5.7% | [5] -5.2% | [6] 4.3%

CC(=O)C(OCCCl)OCCCl
inactive: [1] 2.9% | [2] -7.65% | [3] 1.6% | [4] -1.5% | [5] 0.3% | [6] -2.95%

O=C(Nc1ccc(Br)cc1)Oc1ccc(-c2ccccc2)cc1
inactive: [1] 28.9% | [2] 9.15% | [3] 4.6% | [4] 18.1% | [5] 41.8% | [6] 18.4%

CCCC(=O)NC(Nc1cc(C)ccn1)(C(=O)OCC)C(F)(F)F (stereo unspecified)
inactive: [1] -4.85% | [2] 8.5% | [3] 9.1% | [4] 7.4% | [5] 15.8% | [6] -31.9%

COC(=O)Cc1onc(-c2ccccc2)c1[N+](=O)[O-]
inactive: [1] -17.3% | [2] -12.2% | [3] -4.8% | [4] 19.9% | [5] 28.9% | [6] 32%

CN(C)c1ccc(NC2COc3ccccc3C2=O)cc1 (stereo unspecified)
inactive: [1] -13.1% | [2] 3.9% | [3] 17.4% | [4] -17.2% | [5] 67% | [6] -6.6%

O=C(O)c1ccccc1SC1OC(=O)c2ccccc21 (stereo unspecified)
inactive: [1] -0.45% | [2] -8.75% | [3] 2.35% | [4] -58.7% | [5] 2.75% | [6] -1.45%

O=C1OC(c2cccc3ccc(Br)cc23)c2ccccc21 (stereo unspecified)
inactive: [1] 21.1% | [2] 0.5% | [3] 6.2% | [4] 19.5% | [5] 16.1% | [6] 3.45%

Oc1c(O)c(O)c(O)c(O)c1O
inactive: [1] -5.3% | [2] 4.15% | [3] 7.45% | [4] -13.9% | [5] -0.45% | [6] -3%

Cc1nn(C)c2ncnc(N)c12
inactive: [1] 10.8% | [2] 0.55% | [3] 17% | [4] -7.8% | [5] -8.85% | [6] 7.7%

COC(=O)C1(CCCCCBr)CCCCCCCCCCC1=O (stereo unspecified)
inactive: [1] -8.6% | [2] -15.4% | [3] 24.1% | [4] 12.7% | [5] -25% | [6] -34.5%

COC(=O)CCC1=C(C)C2=NC1=CC1=NC(=CC3=NC(=Cc4[nH]c(/c(=C\O)c4C)=C2)C(C=O)=C3C)C(C)=C1CCC(=O)OC
inactive: [1] 28.1% | [2] 16.5% | [3] 32.2% | [4] 26.9% | [5] 9.15% | [6] 11.6%

CC(=O)NC(C)(CO)C(=O)O (stereo unspecified)
inactive: [1] 22.6% | [2] 12.7% | [3] 19.4% | [4] 13.4% | [5] 7.35% | [6] 14.1%

CCOC(=O)C1=CN(Cc2ccccc2)C2ON=C(c3ccc(Cl)cc3)C2C1 (stereo unspecified)
inactive: [1] 0.05% | [2] 2.3% | [3] -11.8% | [4] -2.35% | [5] -0.75% | [6] -0.6%

COc1ccc(C(c2cc3c(cc2O)OCO3)n2ccnc2)cc1 (stereo unspecified)
inactive: [1] 9.45% | [2] 11.8% | [3] 12.3% | [4] -55.5% | [5] 12.1% | [6] 4.9%

Cc1ccc(S(=O)(=O)OCC23CCC(CO)(CC2)CC3)cc1
inactive: [1] 9.75% | [2] -2.45% | [3] -0.85% | [4] 15.7% | [5] 27.2% | [6] 14.2%

c1ccc([Si](c2ccccc2)(c2cccs2)c2cccs2)cc1
inactive: [1] -8.35% | [2] 6.35% | [3] 12.5% | [4] 7.85% | [5] 3.6% | [6] 26%

Cc1cccc(NC(=O)c2ccc(Cl)c(Cl)c2)c1
inactive: [1] 11.3% | [2] 13.7% | [3] -0.25% | [4] -65.6% | [5] 30.4% | [6] -8.65%

CCCNC1=C(OC)C(=O)C(NCCC)=C(OC)C1=O
inactive: [1] -0.3% | [2] 6.8% | [3] 9.15% | [4] -47.5% | [5] 2% | [6] -9.15%

c1ccc2c(c1)Cc1c-2n[nH]c1-c1[nH]nc2c1Cc1ccccc1-2
inactive: [1] 26.6% | [2] 8.85% | [3] 34.8% | [4] 22.3% | [5] 16% | [6] 55.2%
